Source: PubChem BioAssay (NCI)
The panel holds about 79,000 compounds, 15% with a hit somewhere; the sample as a whole holds those more often. Values without a mark were called inactive. Activity calls are given as the source filed them. Cut-off read from the data, not from the text of the source: active = growth inhibition above about 70%; inactive = the rest.

Legend:
[1] = NCI Yeast Anticancer Drug Screen. Data for the rad50 strain (AID 155);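 note: 0% = growth of vehicle-only cultures of the same strain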; details: S. cerevisiae rad50 strain growth inhibition, hits give high values
Outline: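 DNA repair mutant yeast, compound exposure, growth read-out; inhibition is taken relative to vehicle.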

[2] = NCI Yeast Anticancer Drug Screen. Data for the mec2-1 strain (AID 157); details: S. cerevisiae mec2-1 strain, hits give high values
Outline: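 Yeast mec2-1 mutant treated with compound. Readout: growth inhibition vs vehicle controls.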

[3] = NCI Yeast Anticancer Drug Screen. Data for the sgs1 mgt1 strain (AID 161);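 note: 0% = growth of cultures given vehicle only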; details: S. cerevisiae sgs1 mgt1 strain, hits give high values
Outline: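 Read-out: growth inhibition vs vehicle controls. Cells: mutant yeast strain deficient in DNA damage repair.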

[4] = NCI Yeast Anticancer Drug Screen. Data for the cln2 rad14 strain (AID 165);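 note: 0% = growth equal to vehicle treated cultures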; details: S. cerevisiae cln2 rad14 strain, hits give high values
Outline: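 cln2 rad14 yeast strain; compound exposure; growth inhibition read vs vehicle controls.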

[5] = NCI Yeast Anticancer Drug Screen. Data for the bub3 strain (AID 167); details: S. cerevisiae bub3 mutant strain, hits give high values
Outline: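 In this screen, a yeast mutant lacking normal mitotic checkpoint function is challenged with compound. Relative growth versus vehicle gives the inhibition value.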

[6] = NCI Yeast Anticancer Drug Screen. Data for the mlh1 rad18 strain (AID 175); details: S. cerevisiae mlh1 rad18 strain growth inhibition, hits give high values
Outline: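 Yeast w/ defined DNA-repair lesions; compound exposure; growth vs vehicle controls → % inhibition.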

[7] = at 5.0 µM (retest, dose inferred, filed as 0.5)
[8] = at 50.0 µM (retest, dose inferred, filed as 5.0)

Row | SMILES | growth inhibition [1, 7] [%] | growth inhibition [1, 8] | growth inhibition ([1]; at 50.0 µM) | growth inhibition [2, 7] [%] | growth inhibition [2, 8] | growth inhibition ([2]; at 50.0 µM) | growth inhibition [3, 7] [%] | growth inhibition [3, 8] | growth inhibition ([3]; at 50.0 µM) | growth inhibition [4, 7] [%] | growth inhibition [4, 8] | growth inhibition ([4]; at 50.0 µM) | growth inhibition [5, 7] | growth inhibition [5, 8] | growth inhibition ([5]; at 50.0 µM) | growth inhibition [6, 7] | growth inhibition [6, 8] | growth inhibition ([6]; at 50.0 µM)
1 | C/C=C(\CCC1NCCc2c1[nH]c1ccccc21)[Si](C)(C)C (stereo not given) | -20 | 99% (active) | 96.3% (active) | -4 | 99% (active) | 86.5% (active) | 19 | 99% (active) | 93.1% (active) | 4 | 99% (active) | 75.3% (active) | 11% | 98% (active) | 77.8% (active) | -21% | 100% (active) | 95.8% (active)
2 | COc1cccc2c1C(=O)c1c(O)c3c(c(O)c1C2=O)C[C@@](O)(/C(C)=N\NC=O)C[C@@H]3OC1CC(N)C(O)C(C)O1 (stereo not given in full) | -3 | 86% (active) | 75% (active) | -1 | 45% | 49.5% | -4 | 38% | 72.7% (active) | 8 | 51% | 39.9% | 17% | 84% (active) | 76.5% (active) | 4% | 90% (active) | 76% (active)
3 | O=C1C=CC(=O)N1c1ccccc1 (tested in a mixture with another compound) | 0 | 20% | 91% (active) | -1 | 32% | 92.8% (active) | 0 | 39% | 94.4% (active) | -3 | 34% | 93.8% (active) | -15% | 77% (active) | 95.2% (active) | -1% | 22% | 77.2% (active)
4 | COC(=O)c1cc(-c2c[nH]cc2C(=O)OCc2ccccc2)cn1S(=O)(=O)c1ccc(C)cc1 | 17 | 6% | 92.5% (active) | 18 | 11% | 93.1% (active) | 7 | -6% | 94.4% (active) | 2 | 2% | 88.9% (active) | -39% | 2% | 87.3% (active) | 24% | 22% | 91.2% (active)
5 | CC1=CC(=O)C(O)=C/C1=C\C=C\c1ccccc1 | 15 | 98% (active) | 99.2% (active) | 23 | 99% (active) | 99% (active) | 26 | 99% (active) | 49.4% | 6 | 97% (active) | 98.8% (active) | 11% | 98% (active) | 99% (active) | 50% | 98% (active) | 99.2% (active)
6 | CCCCCCCCCC(=O)CC(=O)c1ccc(O)cc1O | 33 | 96% (active) | 86.5% (active) | 27 | 97% (active) | 89.5% (active) | 50 | 98% (active) | 89.7% (active) | 37 | 97% (active) | 88.6% (active) | 39% | 98% (active) | 89.2% (active) | 48% | 97% (active) | 87.5% (active)
7 | C/C(=N\NC(=S)N1CCCCCC1)c1cccc2cccnc12 | -3 | 14% | 94.2% (active) | -5 | 44% | 83.9% (active) | 7 | 30% | 97.6% (active) | -19 | 2% | 94.4% (active) | -4% | 26% | 87.5% (active) | -9% | 22% | 86.2% (active)
8 | O=C1/C(=C/c2ccccc2Cl)COc2ccccc21 | 30 | 97% (active) | 91.5% (active) | -15 | 98% (active) | 93.9% (active) | 15 | 97% (active) | 90.7% (active) | 20 | 97% (active) | 90.8% (active) | 32% | 98% (active) | 90.7% (active) | -25% | 97% (active) | 90.2% (active)
9 | CC(C)SC(=S)S(=O)(=O)c1ccc(Cl)cc1 | 5 | 69% | 99.4% (active) | 0 | 64% | 99.8% (active) | 18 | 74% (active) | 99.7% (active) | -6 | 63% | 78.2% (active) | 11% | 83% (active) | 99.7% (active) | 8% | 76% (active) | 99.7% (active)
10 | C/C(=C/C(=O)/C=C/c1ccccc1)c1c(C)[nH]c2ccccc12 | -24 | -3% | 4.3% | -17 | 3% | -19.1% | -6 | -4% | -7.4% | 1 | -6% | 34.4% | 0% | 1% | 81.9% (active) | 4% | 16% | -0.4%
11 | COc1ccc2c(c1)[n+]([O-])c(-c1ccc(Cl)c(Cl)c1)c(N)[n+]2[O-] | 23 | 98% (active) | 99.5% (active) | 26 | 99% (active) | 99.5% (active) | 29 | 99% (active) | 99.7% (active) | 38 | 98% (active) | 99.3% (active) | 76% (active) | 99% (active) | 99.6% (active) | 71% (active) | 99% (active) | 99.4% (active)
12 | C=CC(=O)Nc1ccccc1CC(c1c[nH]c2ccccc12)c1c[nH]c2ccccc12 | 34 | 34% | 85% (active) | 26 | 26% | 73.7% (active) | 34 | 34% | 81.5% (active) | 12 | 12% | 84.3% (active) | 21% | 21% | 74.5% (active) | 27% | 27% | 76.9% (active)
13 | CCCCC(C)(C)OC(=O)Nc1ccc(Br)cc1 | 0 | 95% (active) | 96.3% (active) | -14 | 94% (active) | 86.2% (active) | -8 | 95% (active) | 97.8% (active) | 43 | 96% (active) | 84.2% (active) | -8% | 93% (active) | 35.5% | -2% | 96% (active) | 97.4% (active)
14 | CCN(CC)CCSCCCNc1cc(OC)cc2cccnc12 | -1 | 24% | 67.5% | 6 | 29% | 59.6% | 13 | 54% | 71% (active) | 8 | 32% | 78% (active) | 10% | 54% | 54% | 7% | 28% | 65.3%
15 | CC(Cc1ccccc1)NNC(C)Cc1ccccc1 (stereo not given) | 10 | 81% (active) | 99.5% (active) | 4 | 64% | 96.2% (active) | 11 | 90% (active) | 75.5% (active) | -39 | 63% | 83.2% (active) | 16% | 91% (active) | 94.5% (active) | 7% | 83% (active) | 99.5% (active)
16 | Cc1ccc(N2C(=O)CCSC2=S)cc1C | -1 | 87% (active) | 97.2% (active) | 0 | 35% | 80.5% (active) | 4 | 96% (active) | 98.3% (active) | -2 | 32% | 38.9% | -5% | 77% (active) | 68.7% | -2% | 98% (active) | 95.4% (active)
17 | CC(C)(Cl)C(Cl)CC/C(CBr)=C(\Cl)CCl (stereo not given) | 28 | 98% (active) | 86.7% (active) | 19 | 98% (active) | 89.9% (active) | 14 | 100% (active) | 91.5% (active) | 26 | 98% (active) | 88.2% (active) | 27% | 100% (active) | 88.2% (active) | 21% | 98% (active) | 1.35%
18 | Cn1cnc([N+](=O)[O-])c1Sc1ccc(Cl)cc1 | 16 | 93% (active) | 93.8% (active) | 8 | 92% (active) | 76.9% (active) | 11 | 98% (active) | 90.9% (active) | 2 | 61% | 42.2% | 0% | 92% (active) | 83.2% (active) | 5% | 97% (active) | 90.3% (active)
19 | Cc1cnc(Sc2ncccc2[N+](=O)[O-])[nH]c1=O | 2 | 7% | -7% | -3 | 21% | 43.1% | 5 | 14% | 29.1% | -3 | 2% | 26.1% | 6% | 9% | -2.7% | 0% | 24% | 27.9%
20 | CN(C)c1nc(-c2ccccc2)cc(-c2ccc(O)cc2)n1 | 14 | 93% (active) | 36.8% | -10 | 27% | 13.7% | 22 | 92% (active) | 45.9% | 22 | 48% | 45.5% | -2% | 77% (active) | 60.5% | 24% | 88% (active) | 68.2%
